Screens (PubChem BioAssay)
PvdQ inh = P. aeruginosa PvdQ acylase inhibition. purified PvdQ acylase, fluorescence plate reader. inhibition, % at 10 µM. hit rate 0.063% among 340,000; in the data active = inhibition above about 30%, passing the limit was not always enough; inconclusive = no clear call, values can overlap the other calls
DENV2 CPE = protects cells from dengue virus 2 cytopathic effect. AID 651640. CPE inhibition, % at 9.99 µM. hit rate 1.7% among 350,000. DENV2-infected cells, cytopathic effect rescue, plate reader; in the data active = CPE inhibition above about 20%, passing the limit was not always enough; inconclusive = no clear call, values can overlap the other calls; tested in BHK-21 cells
Statin myotox sup = suppression of simvastatin myotoxicity. C2C12 myotubes + simvastatin, ATP luminescence, 48 h; scaled: DMSO 0, geranylgeraniol control 100. rescue of ATP level, % at 7.49 µM. hit rate 0.78% among 330,000. AID 602340;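 active = mean ATP rescue above about 67%, or every replicate alone reaching that limit, limit read from the data, passing the limit was not always enough; inconclusive = no clear call, values can overlap the other calls; inactive = mean under the limit and some replicate under it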;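 also: myotubes were challenged with 10 µM simvastatin during compound exposure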
PGC1a acetyl inh = modulators of PGC1a acetylation; AID 651687; inhibition, % at 15.6 µM; U2OS PGC1a acetylation, AlphaScreen anti-acetyl-lysine; with virally co-expressed GCN5 acetyltransferase; hit rate 0.17% among 350,000;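 active = every replicate shows inhibition of at least 40%; inconclusive = mean inhibition at least 40% but some replicate below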
miR122 inh = blocks miR-122 activity in Huh7 sensor cells; Huh7 miR-122 Renilla luciferase sensor, 48 h; neutral wells = 0, positive control = 100; activation (reporter increase), % at 12.5 µM; hit rate 0.3% among 340,000;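 active = mean replicate activation score at least 90 and every replicate individually at or above 90; inconclusive = only one of the two criteria met; inactive = neither criterion met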;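 also: higher luciferase means less miR-122 activity so hits act as miR-122 inhibitors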
Each line names hits and unclear results; the compound was inactive in the other large screens. A selection: hits, their analogues and other compounds. The true share with any hit is near 2.2%.

C1CCC2CCCCC2C1 (stereo unspecified)	DENV2 CPE 33
Oc1ccc(/C=N/NP(=S)(c2ccccc2)c2ccccc2)cc1	miR122 inh 96 (no result: DENV2 CPE)
Oc1cccc2nc3ccccc3nc12	DENV2 CPE 111
COC(=O)[C@@H]1[C@@H](CO)[C@@H]2Cn3c(cccc3=O)[C@H]1N2C(=O)C1CC1	none (no result: PvdQ inh, PGC1a acetyl inh, miR122 inh)
O=[N+]([O-])c1ccc(N2CCOCC2)c2c1no[n+]2[O-]	PGC1a acetyl inh 84 (no result: PvdQ inh)
Cc1cccc(S(=O)(=O)N2[C@@H]3Cn4c(ccc(-c5ccc(F)cc5)c4=O)[C@H]2[C@@H](C(=O)O)[C@@H]3CO)c1	none (no result: PvdQ inh, DENV2 CPE, PGC1a acetyl inh, miR122 inh)
CCC12CN3CC(CC)(CN(C1)C3c1cccnc1)C2=O (stereo unspecified)	Statin myotox sup 137 (no result: DENV2 CPE)
COc1ccc(OC(=O)N(C)C[C@@H]2OCc3ccccc3-c3c(n(C)c4ccccc34)C(=O)N([C@@H](C)CO)C[C@@H]2C)cc1	none (no result: PvdQ inh, Statin myotox sup, miR122 inh)
Cc1cc(OCc2ccc([N+](=O)[O-])cc2)c2c3c(c(=O)oc2c1)CCCC3	DENV2 CPE 151 (no result: PGC1a acetyl inh)
COC(=O)[C@@H]1[C@@H](C(=O)OC)C2(c3ccccc3-c3ccccc32)N(c2ccc(Cl)cc2)N1C#N	PGC1a acetyl inh 77 (no result: DENV2 CPE, Statin myotox sup)
CN(c1ccc(O)cc1)c1ccc([N+](=O)[O-])c2nonc12	Statin myotox sup 117 (no result: PvdQ inh)
CC(=O)N1CCCSC1=Nc1ccccc1	none (no result: Statin myotox sup, PGC1a acetyl inh, miR122 inh)
C[C@H](CO)N1C[C@H](C)[C@H](CN(C)C(=O)Oc2cccc3ccccc23)OCc2cn(nn2)CCCC1=O	none (no result: PvdQ inh, DENV2 CPE)
C[C@]12CC[C@H]3[C@@H](CC[C@]4(O)C[C@@H](O)CC[C@]34C=O)[C@@]1(O)CC[C@@H]2C1=CC(=O)OC1	PGC1a acetyl inh 96
CN(CCOc1ccc(C=C2C(=O)NC(=O)NC2=O)cc1)c1ccccn1	none (no result: Statin myotox sup, PGC1a acetyl inh, miR122 inh)
NP(=O)(OCCCc1ccccc1)Oc1ccccc1Cl (stereo unspecified)	none (no result: DENV2 CPE)
O=C(Cc1ccccn1)N1CCCCN2[C@H](CO)[C@H](c3ccc(-c4ccc(F)cc4)cc3)[C@H]2C1	none (no result: PvdQ inh, Statin myotox sup)
COC(=O)[C@H]1[C@H](CO)[C@H]2Cn3c(ccc(-c4cccc(OC)c4)c3=O)[C@@H]1N2C(=O)c1ccccc1F	none (no result: PvdQ inh)
CN1OC[C@@H]2CN[C@H](c3ccc(Br)cc3)C[C@@H]21	DENV2 CPE 26 (no result: PvdQ inh)
O=C1NC2C(=CC(O)C(O)C2O)c2cc3c(c(O)c21)OCO3 (stereo unspecified)	DENV2 CPE 88, PGC1a acetyl inh 63 (no result: Statin myotox sup)
c1ccc2cc(CC3=NCCN3)ccc2c1	none (no result: DENV2 CPE, Statin myotox sup)
O=C(Cc1ccccc1)N1CCCCN2[C@@H](CO)[C@H](c3ccc(C#Cc4ccccc4)cc3)[C@@H]2C1	none (no result: PvdQ inh, Statin myotox sup)
COC(=O)C1=C(c2c(C)noc2C)C[C@@H]2CC[C@H]1N2C(=O)NC1CC1	none
CN1[C@@H]2c3cccc(=O)n3C[C@H]1[C@H](CO)[C@H]2C(=O)NCC1CC1	none (no result: PvdQ inh, PGC1a acetyl inh, miR122 inh)
Nc1cnn(-c2ccccc2)c(=O)c1Cl	DENV2 CPE 30
COC(=O)[C@@H]1[C@@H](CO)[C@@H]2Cn3c(cccc3=O)[C@@H]2N1CC1CC1	DENV2 CPE inconclusive (no result: PvdQ inh, PGC1a acetyl inh)
C[C@H]1O[C@@H](OC2CC[C@]3(C=O)[C@H]4CC[C@]5(C)[C@@H](C6=CC(=O)OC6)CC[C@]5(O)[C@@H]4CC[C@]3(O)C2)CC2OC(C)(C)OC21 (stereo partly specified)	none (no result: Statin myotox sup, PGC1a acetyl inh, miR122 inh)
c1ccc(C2CC2)c(OCC2=NCCN2)c1	DENV2 CPE 75
CNCCc1ccc(OC)c(OC)c1	DENV2 CPE 51
O=[N+]([O-])c1ccc(N2CCOCC2)c2cccnc12	none (no result: Statin myotox sup, PGC1a acetyl inh, miR122 inh)
CCOC(=O)[C@]12Cc3cc(OC)ccc3[C@H]1N(CCC(=O)OC)C(=O)c1cc(OC)ccc12	none (no result: PvdQ inh, Statin myotox sup, PGC1a acetyl inh, miR122 inh)
C[C@H]1C[C@@H](C)C(=O)[C@@H]([C@H](O)CC2CC(=O)NC(=O)C2)C1	DENV2 CPE 124, Statin myotox sup 171, PGC1a acetyl inh 68
NP(=O)(OCCCc1ccccc1)Oc1ccc(Cl)cc1 (stereo unspecified)	DENV2 CPE 20
COC(=O)[C@@H]1[C@@H](CO)[C@@H]2Cn3c(ccc(C4=CCCCC4)c3=O)[C@H]1N2CC1CCCCC1	none (no result: PvdQ inh, Statin myotox sup, miR122 inh)
COC(=O)[C@H]1C[C@@H]1[C@H](NP(=O)(c1ccccc1)c1ccccc1)c1ccccc1	DENV2 CPE inconclusive, Statin myotox sup 111
C=CCn1c(O)c(C(C)=NCCO)c(=O)[nH]c1=O	none (no result: DENV2 CPE)
COCC#Cc1ccc([C@H]2[C@H](CO)N3CCCCN(C(=O)Cc4ccccn4)C[C@@H]23)cc1	none (no result: PvdQ inh, Statin myotox sup)
